Bioassay records: PubChem, National Center for Advancing Translational Sciences (NCATS)
Shown is part of a subset that was picked to be rich in hits.
Pf Dd2 growth: inhibitors of Plasmodium falciparum Dd2 growth. P. falciparum Dd2 growth, SYBR Green, 72 h. Potency, µM (series often up to 28.9 µM), inactives show at the highest dose activity, negative = inhibition, actives largely listed as inhibitors. 120,000 compounds, 4.3% hits. AID 1347417; active means well fitted inhibition curve with a large enough effect;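 further: plate controls were DMSO vehicle for no effect and reference drug for full effect; nearly all actives have a fitted effect of over 65% in size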
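Readout: SYBR Green fluorescence, 485 nm excitation, 535 nm emission, after ~16 h lysis at 37C. Before that, Dd2-infected red cells (2.5% hematocrit) grew 72 h with compound, 29 uM top final concentration.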
* = called active by the depositor; i = inactive; [ ] = remark or other dose. Potency means the concentration at half of the fitted maximal effect.

SMILES	Pf Dd2 growth
CCOCCOC1CCN(C(=O)c2n[nH]c3ccccc23)CC1	i
CC(=O)N1Cc2ccccc2CC2(CCCN(C)C2)C1 (configuration not stated)	-7%[44.1 µM]
COCCNc1nc2c([S+](=O)([O-])c3ccncc3)nnn2c2ccccc12	4%
COc1ccccc1OCC(=O)NCC(c1ccc(Cl)cc1)N1CCOCC1 (configuration not stated)	-20%
CC1=C(C(=O)OCC2CCCCC2)C(c2cccc(Cl)c2Cl)CC(=O)N1 (configuration not stated)	6%
Cn1ccc(C(=O)NCc2nnc3n2C(C(=O)NCCc2ccc(Cl)cc2)CC3)n1 (configuration not stated)	4%
CCC1CCCCN1CCCNC(=O)c1cc2c(Cl)nc3ccc(C)cc3c2s1 (configuration not stated)	3.5µM*
COc1ccc(-c2noc([C@@H]3C[C@H](NCc4ccc(S(C)(=O)=O)cc4)CN3C)n2)cc1	-13%
Cc1ccc2c(c1)-c1cc(C)nn1C(c1cc(Br)ccc1O)N2 (configuration not stated)	13µM*
CCC(=O)N1CCC2(CCC2OC)CC1 (configuration not stated)	-20%
C1CC2(CCN1)CC(OCC1CC1)CCO2 (configuration not stated)	25%
COc1ccccc1CNc1nc2ccccc2c2nc(-c3cccnc3)nn12	-24%
CCc1ccc2occ(CC(=O)N[C@H]3[C@@H](COC)[C@H]4OCC[C@@H]34)c2c1	-12%
N#CCn1nc2n(c1=O)CCN(C(=O)Cc1c[nH]c3ccccc13)CC2	19%
CCOc1ccccc1CNC(=O)c1cc2n(n1)CC(c1ccc(Cl)cc1)OC2 (configuration not stated)	-14%
C[C@]1(CO)[C@H]2Cc3sc(-c4ccsc4)nc3[C@@H](CC(=O)NCc3ccco3)[C@]2(C)CC[C@H]1O	-23%
CCC(=O)N1CCC2(CC1)NCCc1c2[nH]c2ccc(OC)cc12	-13%
CN(C)C(=O)C1CN(C(=O)Nc2ccccc2Cl)CC12CCOCC2 (configuration not stated)	i
COc1ccccc1CN1CCC2(CC1)OC(=O)N(Cc1ccc(NC(C)=O)cc1)C2(C)c1ccccc1 (configuration not stated)	13µM*
O=C(NC1CCCCC1)N1CCC2(CC1)CC(N(C(=O)c1ccccc1)C1CC1)CCO2 (configuration not stated)	i
COc1ccc(-n2nc(C)c([C@@H]3C=C[C@@H](NCc4ccc(N(C)C)cc4)C3)c2C)cc1	1.6µM*
CCOc1ccc(C(=O)c2cn(CC(=O)Nc3ccc4c(c3)OCCO4)c3ccc(OC)cc3c2=O)cc1	-22%
O=C(NC1CC1)c1ccccc1OC1CN(C2CCC2)C1	2.8µM*
Cc1cn2nc(C(=O)N3CCC(NC(=O)c4ccc(F)c(F)c4)CC3)cc2c(=O)[nH]1	-16%
CC1=NS(=O)(=O)N(C)C=C1C(=O)OCc1noc(-c2cccs2)n1	32%
SMILES	Pf Dd2 growth
Oc1ccc(-c2cc3c(cn2)CN(Cc2ccccc2)CCN3)cc1F	4µM*
Cc1ccc(O[C@H]2CCOC[C@H]2NC(=O)c2cc(C#N)cn2C)cn1	1%
CCc1cc(N(C)Cc2ccc(OC)c(OC)c2)n2nccc2n1	-4%
Cc1csc(Nc2ccc3ncn(Cc4ccccn4)c(=O)c3n2)n1	-21%[44.1 µM]
COc1ccc2c(c1)C1(CCN(C(=O)Nc3ccccc3OC)C1)C(=O)N2 (configuration not stated)	24%
CN1CCCN(C(=O)c2cccs2)c2ccccc21	-8%
Cc1noc(C2CCCCCN2C(=O)NC2CCCC2)n1 (configuration not stated)	-14%
Cc1ccsc1C(=O)N1CCC2(CC1)NC(=O)N(c1ccc(F)cc1)N2	-23%
Cc1nc(CCNC(=O)CC2COCCN2C(=O)c2ccsc2)no1 (configuration not stated)	-16%
C=Cc1ccc(Cn2c(C(=O)O)c(CNCc3ccccc3)c3ccc(OC)cc32)cc1	11µM*
COc1ccc(N2CCN(C(=O)c3ccc4c(c3)N(Cc3cccc(Cl)c3)C(=O)c3ccccc3S4(=O)=O)CC2)cc1	-5%
C=CCc1ccccc1OCC(O)CN1CCN(c2ccccc2)CC1 (configuration not stated)	-20%
COCCc1noc([C@@H]2CN(CC(C)(C)C)C[C@H]2CO)n1	-20%
O=C(c1cccs1)N1CCC2(CCCN(CCC3CCCCC3)C2=O)C1 (configuration not stated)	-7%
CC(C)(C)c1ccc(C(=O)Nc2ccc(NC(=O)c3ccc(Cl)c(Cl)c3)cc2)cc1	11%
COc1cccc(N2C(=O)NC(=NC3CCCCC3)C23CCCN(CCC(C)C)C3)c1 (configuration not stated)	11µM*
O=C1NC2(CCN(Cc3cccnc3)CC2)Oc2ccccc21	i
CCc1ccc(C(=O)N2CCC(c3nc(-c4ccc(S(=O)(=O)N5CCCC5)cc4)no3)CC2)cc1	-22%
COc1ccc(CC(=O)NCc2cn[nH]c2-c2ccc(C)cc2)cc1	-11%
